The values that follow come from PubChem BioAssay AID1159554 (Broad Institute, 2015).

The campaign covered roughly 94,000 compounds. About 2,100 (2.2%) were called active. Shown is part of a subset that was picked to be rich in actives. Unmarked numbers belong to inactive results. Rule as the data show it: active = activity change below about -80%; inconclusive = no clear call, values can overlap the other calls; inactive = above that.

The nature of the experiment: P. falciparum Dd2 growth inhibitors, primary screen, SYBR Green fluorescence, single dose replicates (AID 1159554). The settings on record: 72 h, at 10 µM, active compounds read low.
Consider `CCCN1C[C@H](C)[C@@H](OC)CN(C)C(=O)c2ccc(NC(=O)c3cnccn3)cc2OC[C@H]1C`, for which the activity change was 13.8%. To `N#C[C@@H]1[C@H](c2ccccc2-c2ccccc2)[C@H](CO)N1c1ncc(-c2ccccc2)s1` belongs -4.56%. The result for `Cc1ccc(S(=O)(=O)N(C)C[C@H]2OCCCC[C@@H](C)Oc3ccc(NC(=O)Nc4ccc(F)cc4)cc3C(=O)N([C@@H](C)CO)C[C@H]2C)cc1` reads -68.1%; that for `COc1ccc2c3c(n(C)c2c1)[C@H](CO)N(C(=O)C1CCCC1)CC31CCN(C(=O)c2ccncc2)CC1`, -53.1%; that for `Cc1ccc(S(=O)(=O)Nc2ccc3c(c2)CC(=O)N([C@@H](C)CO)C[C@H](C)[C@H](CN(C)Cc2ccccc2)O3)cc1`, -4.27%. As for `CC(=O)N(C)C[C@H]1Oc2cc(C#Cc3ccccc3F)ccc2S(=O)(=O)N([C@H](C)CO)C[C@@H]1C`, the activity change was -24.1%. Consider `CCS(=O)(=O)Nc1ccc2c(c1)C(=O)N(C)[C@@H]1CC[C@H](CC(=O)N3CCCCC3)O[C@@H]1CO2`, for which the activity change is 6.13%. To `CCC(=O)N1[C@@H](CO)[C@@H](c2ccccc2)C12CN(C(=O)c1cnccn1)C2` belongs -2.84%; to `O=C(C[C@@H]1CC[C@H]2[C@@H](COC[C@H](O)CN2S(=O)(=O)c2ccccc2)O1)NCCN1CCCC1`, -4.83%; to `COc1ccc(NC(=O)N(C)C[C@@H]2Oc3ncc(-c4ccc(C#N)cc4)cc3C(=O)N([C@@H](C)CO)C[C@H]2C)cc1`, 34.7%. Turning to `COc1ccc(NC(=O)N(C)C[C@H]2OCCCC[C@H](C)Oc3ccc(NS(=O)(=O)c4ccc(Cl)cc4)cc3C(=O)N([C@@H](C)CO)C[C@H]2C)cc1`, the activity change is -68.7%. The result for `CCC(=O)Nc1ccc2c(c1)OC[C@H](C)N(C(=O)Cc1cccnc1)C[C@@H](C)[C@@H](OC)CN(C)C2=O` reads 8.05%; that for `COc1ccc(NC(=O)N(C)C[C@H]2OCCCC[C@H](C)Oc3ccc(NC(=O)Nc4ccc(C(F)(F)F)cc4)cc3C(=O)N([C@@H](C)CO)C[C@@H]2C)cc1`, -39.3%; that for `C[C@H]1CCCCO[C@@H](CN(C)C(=O)c2ccccc2)[C@@H](C)CN([C@@H](C)CO)C(=O)c2cc(NS(=O)(=O)c3cccs3)ccc2O1`, -57.2%. The result for `C[C@@H]1CN([C@H](C)CO)C(=O)c2cccc(NC(=O)CCCCCC(=O)Nc3ccccc3N)c2O[C@H]1CN(C)Cc1ccc(Oc2ccccc2)cc1` reads -91.8% (active). The result for `C[C@H]1CN([C@@H](C)CO)C(=O)c2cccc(NC(=O)CCCCCC(=O)Nc3ccccc3N)c2O[C@@H]1CN(C)CC1CCCCC1` reads -83.5% (active); that for `N#C[C@@H]1[C@H](c2ccccc2-c2ccc(F)cc2)[C@@H](CO)N1c1ncc(-c2ccccc2)s1`, 27.4%.

With `COc1cccc(S(=O)(=O)Nc2ccc3c(c2)[C@H]2C[C@H](CC(=O)O)O[C@H](CO)[C@H]2O3)c1`, the activity change is 19%.

Turning to `CCCNC(=O)Nc1ccc2c(c1)C(=O)N(C)C[C@@H](OC)[C@@H](C)CN(Cc1ccccn1)[C@@H](C)CO2`, the activity change is -2.2%.

`O=C(NC1CCC1)[C@H]1[C@H](CO)[C@H]2Cn3c(ccc(-c4ccccc4)c3=O)[C@@H]1N2Cc1cocn1`: the activity change was 10.7%.

As for `Cn1cnc(S(=O)(=O)NC[C@@H]2CC[C@@H]3[C@@H](CN3Cc3nccs3)O2)c1`, the activity change is 28.5%. As to `C[C@@H]1CCCCO[C@@H](CN(C)S(=O)(=O)c2cn(C)cn2)[C@@H](C)CN([C@@H](C)CO)C(=O)c2cc(NC(=O)Nc3ccc(C(F)(F)F)cc3)ccc2O1`, the activity change is -75.5%. To `O=C(Cc1cccnc1)N1CC(=O)N2[C@@H](CO)[C@H](c3ccc(C#CC4CC4)cc3)[C@@H]2C1` belongs -6.96%; to `O=C(c1ccccc1F)N1CC(=O)N2[C@H](CO)[C@H](c3ccc(-c4cccnc4)cc3)[C@H]2C1`, -85.7% (active); to `O=C(C1CCCC1)N1CC(=O)N2[C@H](C1)[C@@H](c1ccc(-c3cccnc3)cc1)[C@@H]2CO`, -88.2% (active).

On to `CN(C)CC#Cc1ccc([C@@H]2[C@H](CO)N3C(=O)CN(C(=O)Cc4cccnc4)C[C@@H]23)cc1`, for which the activity change was -85.1% (active).

Take `O=C(C1CCCC1)N1CC(=O)N2[C@@H](CO)[C@@H](c3ccc(-c4cccnc4)cc3)[C@@H]2C1`: the activity change is -20.4%. To `O=C(Cc1cccnc1)N1CC(=O)N2[C@H](CO)[C@H](c3ccc(C#CC4CCCC4)cc3)[C@@H]2C1` belongs -26.7%; to `O=C(c1ccccc1F)N1CC(=O)N2[C@H](C1)[C@H](c1ccc(-c3ccc(F)cc3)cc1)[C@@H]2CO`, -63.7%. To `O=C(c1ccccc1F)N1CC(=O)N2[C@H](CO)[C@@H](c3ccc(-c4cccnc4)cc3)[C@H]2C1` belongs 21.6%. The result for `O=C(c1cccnc1)N1CC(=O)N2[C@H](CO)[C@H](c3ccc(-c4cccnc4)cc3)[C@@H]2C1` reads 25.3%; that for `CCC(=O)N(C)C[C@H]1Oc2cc(/C=C/c3ccccc3)ccc2S(=O)(=O)N([C@H](C)CO)C[C@@H]1C`, -32.1%; that for `COc1ccc2c3c(n(C)c2c1)[C@@H](CO)NCC31CN(S(=O)(=O)c2cccc(C)c2)C1`, -18.8%.

Regarding `C[C@H](CO)N1C[C@H](C)[C@@H](CN(C)C(=O)C2CC2)Oc2cc(-c3cccc(C#N)c3)ccc2S1(=O)=O`, the activity change is -26.1%.

Regarding `COc1ccc2c3c([nH]c2c1)[C@@H](CO)N(C(=O)NC(C)C)CC31CCN(C(=O)c2ccccn2)CC1`, the activity change is -13%. As to `COc1ccc(-c2cnc3c(c2)C(=O)N([C@@H](C)CO)C[C@H](C)[C@H](CN(C)C(=O)Cc2cccnc2)O3)cc1`, the activity change is -2.15%.

For `O=C(C[C@H]1CC[C@@H]2[C@H](COC[C@@H](O)CN2Cc2cc(F)cc(F)c2)O1)NC1CCC1`, the activity change was -26.6%. To `CO[C@@H]1CN(C)C(=O)c2ccc(NC(=O)Nc3cc(Cl)cc(Cl)c3)cc2OC[C@H](C)NC[C@H]1C` belongs -84.1% (active). To `COc1cccc(CNC(=O)[C@@H]2[C@@H](CO)[C@@H]3Cn4c(ccc(-c5cccnc5)c4=O)[C@@H]3N2C)c1` belongs 8.71%; to `O=C(C1CCCC1)N1[C@H](CO)[C@H]2c3ccccc3N(S(=O)(=O)c3ccccc3)C[C@H]21`, -20%.

As to `O=C(C[C@@H]1CC[C@H]2[C@@H](COC[C@@H](O)CN2CC2CC2)O1)NCc1ccc(Cl)cc1`, the activity change is -0.915%. To `COc1ccc2c3c([nH]c2c1)[C@H](CO)N(C(=O)Nc1ccc(F)cc1)CC31CCN(C(=O)Nc2c(C)noc2C)CC1` belongs -35.3%. The result for `Cc1ccc(S(=O)(=O)Nc2ccc3c(c2)C(=O)N([C@H](C)CO)C[C@H](C)[C@@H](CN(C)S(=O)(=O)c2cn(C)cn2)OCCCC[C@H](C)O3)cc1` reads -12.5%; that for `COCC(=O)Nc1ccc2c(c1)OC[C@H](C)N(Cc1ccccc1)C[C@H](C)[C@@H](OC)CN(C)C2=O`, -12.2%. The result for `CC(C)NC(=O)N(C)C[C@@H]1OCCCC[C@@H](C)Oc2ccc(NC(=O)CCCN(C)C)cc2C(=O)N([C@@H](C)CO)C[C@@H]1C` reads -5.33%.

Consider `Cc1noc(C)c1S(=O)(=O)Nc1ccc2c(c1)C(=O)N([C@@H](C)CO)C[C@@H](C)[C@H](CN(C)C(=O)Nc1cccc3ccccc13)O2`, for which the activity change is 16.8%. With `COc1ccc(NC(=O)Nc2cccc3c2O[C@H](CN(C)C(=O)Nc2ccc(F)cc2)[C@@H](C)CN([C@@H](C)CO)C3=O)cc1`, the activity change was -19.9%. The result for `O=C(NCCN1CCCC1)[C@@H]1N[C@@H]2c3ccc(-c4ccccc4)c(=O)n3C[C@@H]2[C@H]1CO` reads -12.1%; that for `C[C@@H]1CCCCO[C@@H](CN(C)C(=O)Nc2cccc3ccccc23)[C@H](C)CN([C@@H](C)CO)C(=O)c2cc(NS(=O)(=O)c3ccccc3)ccc2O1`, -2.21%. The result for `C[C@H](O)C#Cc1cnc2c(c1)C(=O)N([C@H](C)CO)C[C@H](C)[C@H](CN(C)C(=O)c1ccc(F)cc1)O2` reads 8.85%; that for `COc1ccc(S(=O)(=O)N2CCCCN3[C@H](C2)[C@H](c2ccc(C#CCC(C)C)cc2)[C@@H]3CO)cc1`, 2.68%. To `CCCNC(=O)NC[C@H]1[C@H](c2ccc(C3=CCCCC3)cc2)[C@H](CO)N1C(C)=O` belongs -9.89%; to `CO[C@H](CN(C)C(=O)c1ccc2c(c1)OCO2)[C@H](C)CN([C@@H](C)CO)S(=O)(=O)c1ccc(Cl)cc1`, 10.7%.

Consider `CCC(=O)N1CC2(CN(Cc3ccc(Cl)cc3)C2)c2c([nH]c3cc(OC)ccc23)[C@@H]1CO`, for which the activity change was -23%. The result for `CCCNC(=O)C[C@@H]1CC[C@H]2[C@@H](COC[C@@H](O)CN2Cc2ccccc2F)O1` reads 7.46%. In the case of `CO[C@H]1CN(C)C(=O)c2cc(NS(C)(=O)=O)ccc2OC[C@@H](C)N(Cc2ccccc2)C[C@@H]1C`, the activity change was -41.2%. The result for `COc1ccc2c3c([nH]c2c1)[C@@H](CO)N(Cc1cc(F)ccc1F)CC31CCN(C(=O)C2CCC2)CC1` reads -88% (active); that for `C[C@H](CO)N1C[C@H](C)[C@@H](CN(C)S(=O)(=O)c2cccc(F)c2)OCc2ccccc2-c2c(n(C)c3ccccc23)C1=O`, -87.4% (active); that for `C[C@H]1CN([C@@H](C)CO)C(=O)c2ccccc2-c2ccccc2CO[C@H]1CN(C)C(=O)Nc1ccc(-c2ccccc2)cc1`, -74.8%.

As to `C[C@H](CO)N1C[C@H](C)[C@H](CN(C)Cc2ccccc2)Oc2ccc(NC(=O)CCCCCC(=O)Nc3ccccc3N)cc2C1=O`, the activity change is -61%. As to `COCC(=O)N1[C@H](CO)[C@@H](c2ccccc2)C12CN(Cc1cc(F)ccc1F)C2`, the activity change was -89% (active). To `CCS(=O)(=O)N1CC2(C1)CN(S(=O)(=O)c1ccccc1)[C@H](CO)c1c2c2ccc(OC)cc2n1C` belongs -29.8%; to `C[C@@H]1CN([C@@H](C)CO)C(=O)c2c(c3ccccc3n2C)-c2ccccc2CO[C@@H]1CN(C)S(=O)(=O)CC(F)(F)F`, 20.5%; to `COc1ccccc1-c1ccc2c(c1)O[C@H](CN(C)S(=O)(=O)c1ccc(C)cc1)[C@@H](C)CN([C@H](C)CO)S2(=O)=O`, -80.6% (active). The result for `C[C@@H]1CCCCO[C@@H](CN(C)Cc2ccc3c(c2)OCO3)[C@@H](C)CN([C@@H](C)CO)C(=O)c2cc(NC(=O)Nc3ccccc3)ccc2O1` reads -36.8%. To `C[C@H]1CN([C@@H](C)CO)C(=O)Cc2cc(NS(=O)(=O)c3ccccc3)ccc2O[C@@H]1CN(C)Cc1ccc(C(=O)Nc2ccccc2N)cc1` belongs -81.4% (active); to `C[C@@H]1CN([C@H](C)CO)C(=O)c2c(c3ccccc3n2C)-c2ccccc2CO[C@H]1CN(C)Cc1ccc(F)cc1`, -83.8% (active). As to `CC(C)NC(=O)Nc1ccc2c(c1)C(=O)N([C@@H](C)CO)C[C@@H](C)[C@@H](CN(C)C(=O)Nc1ccc(C(F)(F)F)cc1)OCCCC[C@H](C)O2`, the activity change was -63.3%.

`C/C=C/c1ccc([C@@H]2[C@H](CO)N(CC3CCCC3)C23CN(C(=O)CC)C3)cc1`: the activity change is -53.8%.
